# Test results published in a collection of fitness landscapes (doi:10.1016/j.celrep.2020.107928).
# In all, about 81,000 sequences were measured (“one-hybrid fitness for binding NBS DNA”: median about -0.1, highest 2% from about 0.36 on). Shown is part of a subset that was picked to be rich in the highest values.
# B1: Caulobacter ParB omega fusion; a variant is named by its letters at X, in order, B8GW30 (parent)
# chain: MESVVVGEPGMSEGRRGLGRGLSALLGEVDAAPAQAPGEQLGGSREAPIEILQRNPDQPRRTFREEDLEDLSNSIREKGVLQPILVRPSPDTAGEYQIVAGERAWRAAQRAGLKTVPIMVRELDDLAVLEIGIIENVQRADLNVLEEALSYKVLMEKFERTQENIAQTIGKSXSHVANXMRLLXLPDEVQSYLVSGELTAXHARAIAAAADPVALAKQIIEGGLSVRETEALARKAPNLSAGKSKGGRPPRVKDTDTQALESDLSSVLGLDVSIDHRGSTGTLTITYATLEQLDDLCNRLTRGI
# Variants of: B1
# Experiment: one-hybrid fitness for binding NBS DNA (the Noc-binding site; scaled: cognate 1, non-cognate 0); higher = stronger binding
# Details: with NBS DNA site
# Method in brief: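 Fitness is the rescaled log change in variant-to-wild-type read ratio, measured by Illumina sequencing of plasmids before and after bacterial one-hybrid selection. The scale puts cognate at 1 and non-cognate at 0. Selection of Caulobacter ParB libraries, four specificity codons randomised, took place in E. coli USO with a HIS3 reporter, site 19 bp from the promoter, over 48 hours at 37°C on M9-minus-histidine with 0.1 mM IPTG and 5 mM 3-AT.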
row,Variant,one-hybrid fitness for binding NBS DNA
1,SQRN,≤ 0.2
2,VTPF,≤ 0.2
3,LTHI,≤ 0.2
4,PWLV,≤ 0.2
5,QQFG,≤ 0.2
6,QQNC,0.265
7,QQVC,≤ 0.2
8,QQKY,0.63
9,QQFC,≤ 0.2
10,QQVY,≤ 0.2
11,QQVG,≤ 0.2
12,QQKG,0.437
13,QQYC,≤ 0.2
14,QQDY,≤ 0.2
15,QQRC,0.455
16,QQKC,0.449
17,RRWI,0.2
18,GLIT,≤ 0.2
19,LTTA,≤ 0.2
20,AREP,≤ 0.2
21,GRTD,≤ 0.2
22,PMHT,≤ 0.2
23,PPTR,≤ 0.2
24,KSNL,≤ 0.2

row,Variant,one-hybrid fitness for binding NBS DNA
1,THKH,≤ 0.2
2,WPSG,≤ 0.2
3,GFYT,≤ 0.2
4,QQYY,≤ 0.2
5,QQRY,0.597
6,NQKS,≤ 0.2
7,QQKN,0.464
8,QQFY,≤ 0.2
9,QQVS,0.33
10,QQRM,0.459
11,QQFM,≤ 0.2
12,QQKS,0.714
13,QQYM,≤ 0.2
14,TWEG,≤ 0.2
15,PTGW,≤ 0.2
16,RYQK,≤ 0.2
17,KVTF,≤ 0.2
18,WKWG,≤ 0.2
19,DWIC,≤ 0.2
20,LTTQ,≤ 0.2
21,SPPV,≤ 0.2
22,QQRG,0.407
23,QQAK,≤ 0.2
24,QQVM,≤ 0.2

row,Variant,one-hybrid fitness for binding NBS DNA
1,QQKM,0.476
2,QQKK,0.506
3,QQYG,≤ 0.2
4,QQPK,≤ 0.2
5,QQDK,≤ 0.2
6,QQYK,≤ 0.2
7,QQRK,0.499
8,QQDG,≤ 0.2
9,QQDM,≤ 0.2
10,ASHP,≤ 0.2
11,HWMG,≤ 0.2
12,ITPE,≤ 0.2
13,GQNS,≤ 0.2
14,TPEF,≤ 0.2
15,IIVG,≤ 0.2
16,NNMC,≤ 0.2
17,QQKD,0.345
18,QQKH,0.657
19,QQKP,0.336
20,SQHR,≤ 0.2
21,QCGI,≤ 0.2
22,QREI,≤ 0.2
23,IDNI,0.591
24,IDPI,≤ 0.2

row,Variant,one-hybrid fitness for binding NBS DNA
1,QSGI,≤ 0.2
2,IDCI,≤ 0.2
3,QPRI,≤ 0.2
4,QCRI,0.407
5,QRYI,0.254
6,QSRI,0.338
7,QRGI,0.37
8,QRRI,0.43
9,PDRM,≤ 0.2
10,MWKT,≤ 0.2
11,DTEY,≤ 0.2
12,DDNC,≤ 0.2
13,PMEV,≤ 0.2
14,FFGC,≤ 0.2
15,MTER,≤ 0.2
16,QCNI,≤ 0.2
17,QTYI,≤ 0.2
18,QRDI,≤ 0.2
19,QTRI,0.478
20,QTDI,≤ 0.2
21,QRNI,0.403
22,HLFS,≤ 0.2
23,RRGM,0.237
24,RRGS,0.55

row,Variant,one-hybrid fitness for binding NBS DNA
1,RRGD,≤ 0.2
2,RRGN,0.324
3,RRGH,0.44
4,RRGP,≤ 0.2
5,PPPL,≤ 0.2
6,GQQS,≤ 0.2
7,RDPN,≤ 0.2
8,DGTL,≤ 0.2
9,SCPT,≤ 0.2
10,RTKG,0.223
11,RTKR,0.866
12,RTKM,0.303
13,RTVR,0.416
14,WTEY,≤ 0.2
15,YTWG,≤ 0.2
16,PYNR,≤ 0.2
17,QPQS,≤ 0.2
18,QMQP,≤ 0.2
19,QHIS,0.258
20,QCQS,0.448
21,QSQS,0.36
22,QHQN,≤ 0.2
23,QHQS,0.394
24,QMQH,≤ 0.2

row,Variant,one-hybrid fitness for binding NBS DNA
1,QMQS,0.394
2,CTNW,≤ 0.2
3,LAHD,≤ 0.2
4,LHIV,≤ 0.2
5,RRMY,0.338
6,RKMM,≤ 0.2
7,RPMT,≤ 0.2
8,RTMK,≤ 0.2
9,RFMT,≤ 0.2
10,RKMT,0.587
11,RTMT,0.491
12,RSMT,0.305
13,RTMG,≤ 0.2
14,RCMT,0.492
15,RRMT,0.776
16,RRMM,0.221
17,PHSL,≤ 0.2
18,GMRS,≤ 0.2
19,SYNI,≤ 0.2
20,EIAA,≤ 0.2
21,WPVG,≤ 0.2
22,AYDR,≤ 0.2
23,PHAW,≤ 0.2
24,RMGK,≤ 0.2

row,Variant,one-hybrid fitness for binding NBS DNA
1,RMQD,≤ 0.2
2,RMLT,0.347
3,RMQT,0.371
4,RMSK,≤ 0.2
5,RMGT,0.432
6,RMIT,0.253
7,RMSG,≤ 0.2
8,RMQP,≤ 0.2
9,RMRT,0.633
10,RMGF,≤ 0.2
11,RMST,0.483
12,NYTS,≤ 0.2
13,GQGC,≤ 0.2
14,AMCS,≤ 0.2
15,NVHT,≤ 0.2
16,RMPT,≤ 0.2
17,RMWT,0.348
18,RMYT,0.417
19,PILE,≤ 0.2
20,WLPE,≤ 0.2
21,CTVI,≤ 0.2
22,RAMV,≤ 0.2
23,RKCN,≤ 0.2
24,RTCP,≤ 0.2

row,Variant,one-hybrid fitness for binding NBS DNA
1,RPCS,≤ 0.2
2,RMCP,≤ 0.2
3,RKCP,≤ 0.2
4,RMCS,0.383
5,RKCS,0.525
6,RMCD,≤ 0.2
7,RTCS,0.467
8,RTCH,0.234
9,RCCS,0.46
10,RSCS,0.343
11,IART,≤ 0.2
12,NTSG,≤ 0.2
13,NVYS,≤ 0.2
14,KVTC,≤ 0.2
15,QPTP,≤ 0.2
16,RWEY,≤ 0.2
17,ARSD,≤ 0.2
18,RCSW,≤ 0.2
19,RTFN,≤ 0.2
20,RTFR,0.441
21,RTAR,0.548
22,RTAH,≤ 0.2
23,RTAN,≤ 0.2
24,RTFS,0.339

row,Variant,one-hybrid fitness for binding NBS DNA
1,VCRV,≤ 0.2
2,RISE,≤ 0.2
3,TSIF,≤ 0.2
4,HHVS,≤ 0.2
5,SALW,≤ 0.2
6,HAHM,≤ 0.2
7,QQMD,≤ 0.2
8,QQMP,≤ 0.2
9,QQMH,0.222
10,QQMT,0.499
11,QQMK,≤ 0.2
12,QQMN,≤ 0.2
13,QQMR,0.584
14,QQMF,≤ 0.2
15,QQMS,0.368
16,TPTE,≤ 0.2
17,MRFN,≤ 0.2
18,SLPK,≤ 0.2
19,RCHW,≤ 0.2
20,TPGK,≤ 0.2
21,QQAD,≤ 0.2
22,QQFT,0.435
23,QQAT,0.482
24,DQFT,≤ 0.2

row,Variant,one-hybrid fitness for binding NBS DNA
1,QQAH,0.284
2,DRLH,≤ 0.2
3,NPTI,≤ 0.2
4,WVVG,≤ 0.2
5,ARKE,≤ 0.2
6,GRRW,≤ 0.2
7,PTWL,≤ 0.2
8,PTTT,≤ 0.2
9,ARAA,≤ 0.2
10,RHGE,≤ 0.2
11,QELE,≤ 0.2
12,DGQC,≤ 0.2
13,KKKY,≤ 0.2
14,RSWM,≤ 0.2
15,QRDY,0.289
16,QPCY,≤ 0.2
17,QRLY,0.447
18,QSLY,≤ 0.2
19,QRRY,0.718
20,QRNY,0.556
21,QCNY,0.297
22,QSCY,≤ 0.2
23,QRCY,0.508
24,QRPY,≤ 0.2

row,Variant,one-hybrid fitness for binding NBS DNA
1,QREY,0.256
2,QCLY,≤ 0.2
3,HFFC,≤ 0.2
4,LYPV,≤ 0.2
5,TISM,≤ 0.2
6,AKHW,≤ 0.2
7,ALKD,≤ 0.2
8,SPCC,≤ 0.2
9,WADF,≤ 0.2
10,RNVM,≤ 0.2
11,SLWP,≤ 0.2
12,MHGS,≤ 0.2
13,FLKC,≤ 0.2
14,NLKN,≤ 0.2
15,QRIY,0.271
16,QCGY,0.3
17,QPGY,≤ 0.2
18,QRSY,0.477
19,QCHY,0.258
20,QCSY,0.22
21,QRYY,0.433
22,QPHY,≤ 0.2
23,QRWY,0.289
24,QRGY,0.571

row,Variant,one-hybrid fitness for binding NBS DNA
1,QPSY,≤ 0.2
2,QRHY,0.553
3,KKIT,≤ 0.2
4,QYVI,≤ 0.2
5,PAGP,≤ 0.2
6,AGDQ,≤ 0.2
7,RWTS,≤ 0.2
8,MTVE,≤ 0.2
9,MHPL,≤ 0.2
10,NLEL,≤ 0.2
11,YEAS,≤ 0.2
12,QRKY,0.699
13,QCQY,0.265
14,QRQY,0.521
15,QRVY,0.344
16,NRKY,≤ 0.2
17,QSQY,≤ 0.2
18,GKDL,≤ 0.2
19,ARSS,≤ 0.2
20,LLLY,≤ 0.2
21,CCKR,≤ 0.2
22,CRKR,0.417
23,CRYR,≤ 0.2
24,CRVR,≤ 0.2

row,Variant,one-hybrid fitness for binding NBS DNA
1,CRRR,0.373
2,CRDR,≤ 0.2
3,SYHR,≤ 0.2
4,CIIR,≤ 0.2
5,QLHC,≤ 0.2
6,DTYG,≤ 0.2
7,LLQA,≤ 0.2
8,YPAF,≤ 0.2
9,QLYH,≤ 0.2
10,QLRH,0.452
11,QLRP,≤ 0.2
12,QLRN,0.319
13,QLRS,0.586
14,QLYS,0.252
15,EPSE,≤ 0.2
16,WYYR,≤ 0.2
17,QNWS,≤ 0.2
18,TTNM,≤ 0.2
